Six compounds from ChEMBL document CHEMBL1961873, “Compounds: GSK PKIS; Assays: Nanosyn kinase panel” (2012) can be followed below.

A word on the inhibition: it is the change of the read-out against control, counted positive when it falls.

The target of test [1] is High affinity nerve growth factor receptor (Homo sapiens) (UniProt P04629). As to conditions: at 1 µM.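 Also: each value is the mean percent inhibition of TRKA.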
In test [2] the target is BDNF/NT-3 growth factors receptor (Homo sapiens) (UniProt Q16620). As to conditions: at 0.1 µM.
BDNF/NT-3 growth factors receptor (Homo sapiens), sequence (Q16620 32-822 limits assumed): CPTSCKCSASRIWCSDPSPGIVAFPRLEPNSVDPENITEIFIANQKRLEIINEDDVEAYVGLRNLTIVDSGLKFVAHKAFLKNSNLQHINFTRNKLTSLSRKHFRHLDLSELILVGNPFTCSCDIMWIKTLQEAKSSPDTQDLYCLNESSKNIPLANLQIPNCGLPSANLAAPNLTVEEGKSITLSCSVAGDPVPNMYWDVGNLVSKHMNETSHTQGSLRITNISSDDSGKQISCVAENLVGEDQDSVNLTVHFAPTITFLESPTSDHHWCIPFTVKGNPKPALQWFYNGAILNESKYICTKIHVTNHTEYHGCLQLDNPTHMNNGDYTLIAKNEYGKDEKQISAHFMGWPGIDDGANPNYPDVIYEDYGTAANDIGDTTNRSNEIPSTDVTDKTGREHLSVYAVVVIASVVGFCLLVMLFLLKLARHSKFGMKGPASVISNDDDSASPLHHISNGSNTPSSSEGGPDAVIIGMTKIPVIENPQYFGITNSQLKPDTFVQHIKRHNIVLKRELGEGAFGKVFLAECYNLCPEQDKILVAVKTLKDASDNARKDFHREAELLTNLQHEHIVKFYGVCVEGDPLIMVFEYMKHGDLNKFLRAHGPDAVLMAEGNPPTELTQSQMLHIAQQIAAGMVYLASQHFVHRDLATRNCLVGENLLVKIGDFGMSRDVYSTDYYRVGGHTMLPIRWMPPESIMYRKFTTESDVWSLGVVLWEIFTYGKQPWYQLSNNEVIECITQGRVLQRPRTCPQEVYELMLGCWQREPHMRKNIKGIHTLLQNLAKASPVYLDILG
Test [3] shares this target. As to conditions: at 1 µM.
The target in test [4] is NT-3 growth factor receptor (Homo sapiens) (UniProt Q16288). As to conditions: at 0.1 µM.
NT-3 growth factor receptor (Homo sapiens), sequence (Q16288 32-839 limits assumed): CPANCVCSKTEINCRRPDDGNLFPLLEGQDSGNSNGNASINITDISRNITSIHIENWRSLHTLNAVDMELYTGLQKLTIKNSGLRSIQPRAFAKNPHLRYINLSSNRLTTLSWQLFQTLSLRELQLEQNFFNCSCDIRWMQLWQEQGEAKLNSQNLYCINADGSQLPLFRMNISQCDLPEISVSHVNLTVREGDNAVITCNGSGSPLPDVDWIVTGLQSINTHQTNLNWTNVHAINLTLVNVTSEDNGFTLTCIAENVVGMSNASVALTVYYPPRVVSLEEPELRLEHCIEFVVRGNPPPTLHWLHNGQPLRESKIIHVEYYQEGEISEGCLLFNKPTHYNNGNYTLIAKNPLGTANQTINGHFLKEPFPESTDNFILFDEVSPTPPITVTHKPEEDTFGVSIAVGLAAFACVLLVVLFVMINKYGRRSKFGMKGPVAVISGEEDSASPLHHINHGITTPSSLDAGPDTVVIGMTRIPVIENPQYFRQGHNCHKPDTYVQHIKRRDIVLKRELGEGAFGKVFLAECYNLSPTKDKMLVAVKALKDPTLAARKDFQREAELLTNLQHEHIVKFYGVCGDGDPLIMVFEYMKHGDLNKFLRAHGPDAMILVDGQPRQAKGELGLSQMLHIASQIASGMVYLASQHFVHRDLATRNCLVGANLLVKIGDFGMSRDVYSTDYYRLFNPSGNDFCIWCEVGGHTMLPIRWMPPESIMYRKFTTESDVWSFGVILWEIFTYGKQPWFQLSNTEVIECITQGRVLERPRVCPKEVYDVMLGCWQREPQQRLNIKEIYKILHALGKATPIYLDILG
The target is the same in test [5]. As to conditions: at 1 µM.
In test [6] the target is T1, Tyrosine-protein kinase TXK (Homo sapiens) (UniProt P42681).
T1 sequence (whole entry): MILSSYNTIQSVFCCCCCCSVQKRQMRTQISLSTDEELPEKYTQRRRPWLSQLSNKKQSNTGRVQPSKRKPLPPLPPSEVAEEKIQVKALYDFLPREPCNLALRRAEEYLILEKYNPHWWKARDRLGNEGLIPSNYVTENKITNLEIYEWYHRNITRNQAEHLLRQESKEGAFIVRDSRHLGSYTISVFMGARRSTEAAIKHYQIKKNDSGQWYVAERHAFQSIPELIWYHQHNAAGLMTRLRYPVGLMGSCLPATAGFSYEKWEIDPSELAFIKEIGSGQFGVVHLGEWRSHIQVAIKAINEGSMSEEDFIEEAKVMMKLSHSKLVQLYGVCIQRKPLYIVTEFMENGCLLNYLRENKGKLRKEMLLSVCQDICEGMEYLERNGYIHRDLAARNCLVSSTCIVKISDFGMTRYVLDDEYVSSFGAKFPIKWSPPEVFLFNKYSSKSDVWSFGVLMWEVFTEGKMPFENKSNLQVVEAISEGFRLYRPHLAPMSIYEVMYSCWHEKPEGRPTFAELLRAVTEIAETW
As to conditions: at 0.1 µM.

The target of test [7] is T1, Tyrosine-protein kinase TXK (Homo sapiens). As to conditions: at 1 µM.
The target of test [8] is Non-receptor tyrosine-protein kinase TYK2 (Homo sapiens) (UniProt P29597). As to conditions: at 0.1 µM.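 Also: each value is a mean of the inhibition readings.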
Test [9] addresses T2, Dual specificity protein kinase TTK (Homo sapiens) (UniProt P33981).
T2 sequence (whole entry): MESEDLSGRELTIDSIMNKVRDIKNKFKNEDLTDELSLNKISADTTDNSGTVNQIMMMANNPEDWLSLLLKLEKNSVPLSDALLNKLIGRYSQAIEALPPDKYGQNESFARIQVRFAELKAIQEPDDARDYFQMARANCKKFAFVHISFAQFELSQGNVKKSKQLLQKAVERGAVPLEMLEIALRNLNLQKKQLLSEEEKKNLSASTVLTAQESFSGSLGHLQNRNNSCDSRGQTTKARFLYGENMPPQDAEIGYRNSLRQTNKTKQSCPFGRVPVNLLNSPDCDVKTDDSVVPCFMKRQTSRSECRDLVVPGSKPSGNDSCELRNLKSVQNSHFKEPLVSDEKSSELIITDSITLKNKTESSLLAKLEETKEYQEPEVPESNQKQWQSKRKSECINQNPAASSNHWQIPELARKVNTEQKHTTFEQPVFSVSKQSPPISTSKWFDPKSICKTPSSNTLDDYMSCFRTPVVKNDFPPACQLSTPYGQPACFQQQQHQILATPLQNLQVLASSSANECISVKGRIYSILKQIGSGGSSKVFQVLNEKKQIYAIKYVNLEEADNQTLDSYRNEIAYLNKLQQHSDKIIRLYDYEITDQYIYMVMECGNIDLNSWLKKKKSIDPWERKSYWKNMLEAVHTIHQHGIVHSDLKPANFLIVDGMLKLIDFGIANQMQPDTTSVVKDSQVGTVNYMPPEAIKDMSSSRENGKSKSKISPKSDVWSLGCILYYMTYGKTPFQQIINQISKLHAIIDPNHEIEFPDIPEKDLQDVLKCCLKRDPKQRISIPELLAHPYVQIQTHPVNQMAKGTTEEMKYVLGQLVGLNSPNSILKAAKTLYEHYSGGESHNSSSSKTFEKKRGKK
As to conditions: at 1 µM.

Test [10] concerns the target T3, Aurora kinase A (Homo sapiens) (UniProt O14965).
T3 sequence (whole entry): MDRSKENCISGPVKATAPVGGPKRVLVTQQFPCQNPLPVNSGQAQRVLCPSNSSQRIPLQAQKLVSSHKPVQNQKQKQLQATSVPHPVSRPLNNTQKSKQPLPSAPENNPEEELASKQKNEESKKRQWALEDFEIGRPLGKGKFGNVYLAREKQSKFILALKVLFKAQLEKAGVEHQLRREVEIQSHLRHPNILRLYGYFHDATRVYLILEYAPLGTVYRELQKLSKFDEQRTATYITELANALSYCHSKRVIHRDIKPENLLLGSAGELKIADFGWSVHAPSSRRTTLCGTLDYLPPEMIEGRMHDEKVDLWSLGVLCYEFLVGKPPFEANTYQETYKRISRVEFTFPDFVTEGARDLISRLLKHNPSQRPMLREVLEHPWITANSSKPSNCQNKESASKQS
As to conditions: at 0.1 µM.

For test [11], the target named is T3, Aurora kinase A (Homo sapiens). As to conditions: at 1 µM.
In test [12] the target is Aurora kinase B (Homo sapiens) (UniProt Q96GD4). As to conditions: at 0.1 µM.
Aurora kinase B (Homo sapiens), sequence (Q96GD4 whole entry): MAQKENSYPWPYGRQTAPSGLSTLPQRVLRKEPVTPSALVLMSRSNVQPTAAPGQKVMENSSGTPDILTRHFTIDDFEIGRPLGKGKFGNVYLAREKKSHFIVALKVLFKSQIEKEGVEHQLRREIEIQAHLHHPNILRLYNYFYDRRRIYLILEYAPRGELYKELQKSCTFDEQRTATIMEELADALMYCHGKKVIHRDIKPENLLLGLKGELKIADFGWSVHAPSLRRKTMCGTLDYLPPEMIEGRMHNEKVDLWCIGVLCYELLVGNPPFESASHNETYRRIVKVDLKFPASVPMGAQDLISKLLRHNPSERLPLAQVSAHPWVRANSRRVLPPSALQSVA
Test [13] has the same target. As to conditions: at 1 µM.
The target in test [14] is T4, Aurora kinase C (Homo sapiens) (UniProt Q9UQB9).
T4 sequence (whole entry): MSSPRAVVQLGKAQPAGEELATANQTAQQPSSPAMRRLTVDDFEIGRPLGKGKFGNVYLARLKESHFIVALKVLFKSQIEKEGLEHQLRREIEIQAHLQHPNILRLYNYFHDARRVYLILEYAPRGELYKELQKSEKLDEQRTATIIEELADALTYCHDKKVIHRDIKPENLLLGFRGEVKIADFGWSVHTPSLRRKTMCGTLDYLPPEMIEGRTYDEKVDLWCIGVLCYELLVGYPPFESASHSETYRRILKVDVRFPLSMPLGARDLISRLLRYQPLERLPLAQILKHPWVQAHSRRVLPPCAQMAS
As to conditions: at 0.1 µM.

For test [15], the target named is T4, Aurora kinase C (Homo sapiens). As to conditions: at 1 µM.
For test [16], the target named is Serine/threonine-protein kinase 10 (Homo sapiens) (UniProt O94804). As to conditions: at 0.1 µM.
Serine/threonine-protein kinase 10 (Homo sapiens), sequence (O94804 whole entry, looked up): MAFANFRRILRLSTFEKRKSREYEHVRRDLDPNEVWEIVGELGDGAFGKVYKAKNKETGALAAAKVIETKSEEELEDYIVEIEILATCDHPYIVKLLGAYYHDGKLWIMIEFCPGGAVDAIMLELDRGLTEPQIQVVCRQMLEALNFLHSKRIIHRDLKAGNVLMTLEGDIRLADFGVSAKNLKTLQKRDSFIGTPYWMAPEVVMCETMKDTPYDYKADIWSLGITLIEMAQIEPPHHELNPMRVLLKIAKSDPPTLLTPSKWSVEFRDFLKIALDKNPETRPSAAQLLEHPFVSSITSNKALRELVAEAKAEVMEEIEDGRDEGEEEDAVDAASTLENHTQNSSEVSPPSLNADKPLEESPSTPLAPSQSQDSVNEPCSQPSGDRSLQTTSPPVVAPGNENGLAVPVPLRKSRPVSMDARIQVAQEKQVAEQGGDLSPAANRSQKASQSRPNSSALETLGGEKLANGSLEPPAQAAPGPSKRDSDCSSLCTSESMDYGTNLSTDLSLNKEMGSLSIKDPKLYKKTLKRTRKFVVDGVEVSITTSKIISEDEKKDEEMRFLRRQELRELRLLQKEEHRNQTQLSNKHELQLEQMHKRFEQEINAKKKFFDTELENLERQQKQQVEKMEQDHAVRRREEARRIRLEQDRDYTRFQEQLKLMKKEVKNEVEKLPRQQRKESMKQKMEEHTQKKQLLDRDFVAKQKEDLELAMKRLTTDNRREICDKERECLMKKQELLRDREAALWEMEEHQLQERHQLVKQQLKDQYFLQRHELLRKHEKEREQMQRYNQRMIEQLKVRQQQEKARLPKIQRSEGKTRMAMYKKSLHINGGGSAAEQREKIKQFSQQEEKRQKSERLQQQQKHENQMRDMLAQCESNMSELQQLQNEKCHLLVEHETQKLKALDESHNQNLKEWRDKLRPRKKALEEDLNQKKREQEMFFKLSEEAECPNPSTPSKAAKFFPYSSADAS
The target is the same in test [17]. As to conditions: at 1 µM.
The target of test [18] is T5, Mitogen-activated protein kinase kinase kinase kinase 2 (Homo sapiens) (UniProt Q12851).
T5 sequence (whole entry): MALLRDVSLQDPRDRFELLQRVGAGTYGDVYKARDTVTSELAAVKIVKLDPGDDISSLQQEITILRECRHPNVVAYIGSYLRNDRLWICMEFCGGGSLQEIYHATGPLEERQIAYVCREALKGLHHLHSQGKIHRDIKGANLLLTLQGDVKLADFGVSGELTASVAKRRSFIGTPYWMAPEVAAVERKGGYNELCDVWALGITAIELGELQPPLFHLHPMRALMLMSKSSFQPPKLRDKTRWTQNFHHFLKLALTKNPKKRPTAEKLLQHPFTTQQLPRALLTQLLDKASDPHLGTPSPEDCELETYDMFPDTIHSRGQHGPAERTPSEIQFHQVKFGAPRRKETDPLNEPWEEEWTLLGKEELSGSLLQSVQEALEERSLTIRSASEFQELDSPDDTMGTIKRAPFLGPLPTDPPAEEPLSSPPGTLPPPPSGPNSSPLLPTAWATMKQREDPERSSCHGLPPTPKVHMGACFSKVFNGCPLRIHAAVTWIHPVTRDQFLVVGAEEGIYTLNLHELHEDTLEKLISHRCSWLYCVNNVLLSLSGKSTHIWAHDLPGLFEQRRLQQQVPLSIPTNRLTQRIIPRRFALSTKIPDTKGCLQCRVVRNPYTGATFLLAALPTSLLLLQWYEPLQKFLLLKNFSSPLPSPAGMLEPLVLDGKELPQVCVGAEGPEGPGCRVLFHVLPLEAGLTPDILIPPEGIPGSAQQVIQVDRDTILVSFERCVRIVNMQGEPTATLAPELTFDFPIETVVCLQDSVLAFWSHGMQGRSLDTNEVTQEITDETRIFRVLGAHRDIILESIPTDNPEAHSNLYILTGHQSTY
As to conditions: at 0.1 µM.

Test [19] concerns the target T5, Mitogen-activated protein kinase kinase kinase kinase 2 (Homo sapiens). As to conditions: at 1 µM.
Test [20] has as its target Mitogen-activated protein kinase kinase kinase kinase 4 (Homo sapiens) (UniProt O95819). As to conditions: at 0.1 µM.

High affinity nerve growth factor receptor (Homo sapiens), sequence (P04629 33-796 limits assumed): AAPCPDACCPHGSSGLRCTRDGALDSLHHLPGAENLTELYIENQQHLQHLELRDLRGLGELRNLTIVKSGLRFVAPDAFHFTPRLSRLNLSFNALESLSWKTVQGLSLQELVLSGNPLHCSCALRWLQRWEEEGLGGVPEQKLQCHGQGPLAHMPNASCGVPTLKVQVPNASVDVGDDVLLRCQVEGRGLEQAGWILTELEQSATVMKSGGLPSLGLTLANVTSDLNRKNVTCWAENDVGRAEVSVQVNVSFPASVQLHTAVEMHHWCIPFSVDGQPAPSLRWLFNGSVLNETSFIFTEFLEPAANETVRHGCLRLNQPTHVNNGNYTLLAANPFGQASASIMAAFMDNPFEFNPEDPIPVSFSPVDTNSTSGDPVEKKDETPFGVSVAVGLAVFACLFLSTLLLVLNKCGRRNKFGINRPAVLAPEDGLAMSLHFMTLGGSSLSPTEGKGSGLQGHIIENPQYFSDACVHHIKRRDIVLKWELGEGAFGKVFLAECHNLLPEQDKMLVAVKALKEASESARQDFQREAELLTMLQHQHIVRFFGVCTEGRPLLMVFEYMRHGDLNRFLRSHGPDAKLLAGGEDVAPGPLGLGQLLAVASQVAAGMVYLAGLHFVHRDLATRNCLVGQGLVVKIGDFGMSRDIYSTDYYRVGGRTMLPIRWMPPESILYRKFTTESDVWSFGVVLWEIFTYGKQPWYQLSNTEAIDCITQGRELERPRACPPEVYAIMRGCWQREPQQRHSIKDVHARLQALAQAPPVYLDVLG
Mitogen-activated protein kinase kinase kinase kinase 4 (Homo sapiens), sequence (O95819 2-1239 limits assumed): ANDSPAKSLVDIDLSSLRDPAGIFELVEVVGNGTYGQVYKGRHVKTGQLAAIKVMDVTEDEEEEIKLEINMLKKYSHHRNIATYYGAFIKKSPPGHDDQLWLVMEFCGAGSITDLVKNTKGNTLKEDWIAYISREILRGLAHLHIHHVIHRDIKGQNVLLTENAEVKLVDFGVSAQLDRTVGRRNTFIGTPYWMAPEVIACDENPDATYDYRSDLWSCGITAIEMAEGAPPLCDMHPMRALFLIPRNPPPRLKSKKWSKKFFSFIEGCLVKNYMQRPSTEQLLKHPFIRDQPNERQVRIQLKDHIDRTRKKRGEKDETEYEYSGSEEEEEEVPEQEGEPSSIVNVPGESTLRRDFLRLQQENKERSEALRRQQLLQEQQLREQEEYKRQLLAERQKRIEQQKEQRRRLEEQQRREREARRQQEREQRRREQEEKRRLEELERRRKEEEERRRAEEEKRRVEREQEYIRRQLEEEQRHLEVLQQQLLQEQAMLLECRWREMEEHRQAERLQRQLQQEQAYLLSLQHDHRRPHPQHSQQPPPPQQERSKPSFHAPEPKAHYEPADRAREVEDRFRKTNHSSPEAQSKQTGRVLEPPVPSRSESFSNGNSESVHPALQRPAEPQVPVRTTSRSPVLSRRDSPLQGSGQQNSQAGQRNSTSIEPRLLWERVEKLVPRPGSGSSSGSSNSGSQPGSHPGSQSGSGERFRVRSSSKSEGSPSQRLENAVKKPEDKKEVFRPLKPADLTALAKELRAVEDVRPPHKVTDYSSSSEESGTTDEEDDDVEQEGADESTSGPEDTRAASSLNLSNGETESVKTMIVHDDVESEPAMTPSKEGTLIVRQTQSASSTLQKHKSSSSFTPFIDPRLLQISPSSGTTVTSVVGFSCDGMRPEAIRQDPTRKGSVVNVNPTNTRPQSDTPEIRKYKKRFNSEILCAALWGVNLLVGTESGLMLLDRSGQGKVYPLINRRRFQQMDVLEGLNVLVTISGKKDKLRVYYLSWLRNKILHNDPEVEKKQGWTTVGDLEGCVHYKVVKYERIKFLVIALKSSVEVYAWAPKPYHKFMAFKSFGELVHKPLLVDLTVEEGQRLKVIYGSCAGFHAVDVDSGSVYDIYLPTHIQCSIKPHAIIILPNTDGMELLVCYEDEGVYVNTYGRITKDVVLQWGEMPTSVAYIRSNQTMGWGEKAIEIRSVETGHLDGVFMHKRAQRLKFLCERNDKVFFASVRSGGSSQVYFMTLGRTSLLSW

For the compound `Fc1ccc(-c2nn3ccccc3c2-c2ccncc2)cc1`, the inhibition was 0.45% in [1]; 0.38% in test [2]; 0.3% in [3]; -0.15% in test [4]; -0.76% in [5]; 2.39% in test [6]. The inhibition in test [7] is 7.59%; in [8], 0.8%; in test [9] it was 2.44%; in test [10], 1.94%; in test [11] it was 8.81%; in test [12], -1.03%. The inhibition in [13] was 4.77%; in test [14], 0.61%; in [15], 2.01%; in test [16] it was 2.07%; in test [17], 1.79%; in test [18], 2.33%. In addition, the inhibition turned out to be 7.42% in test [19] and 5.52% in [20].

`NS(=O)(=O)c1ccc(Nc2ncc(-c3ccccc3)o2)cc1`: the inhibition was found to be 8.51% in test [1]; 5.29% in [2]; 15.4% in test [3]; 3.31% in test [4]; 16.7% in test [5]; 4.63% in test [6]. Moreover, the inhibition was 5.69% in test [7]; -1.15% in [8]; 13.2% in [9]; 8.3% in test [10]; 67.2% in [11]; 5.18% in test [12]. Also, the inhibition in test [13] was 24.7%; in test [14], 6.57%; in test [15] it was 54.5%; in [16], 5.53%; in test [17], 11.7%; in [18], 1.1%. Moreover, the inhibition stood at 8.73% in [19] and 12.4% in test [20].

In the case of `COC(=O)c1sc(-n2cnc3cc(OC)c(OC)cc32)cc1OCc1ccccc1C(F)(F)F`, the inhibition turned out to be 3.03% in test [1]; 5.22% in [2]; 14.9% in test [3]; 3.71% in test [4]; 16.9% in test [5]; 2.16% in test [6]. Moreover, the inhibition in [7] was 7.15%; in test [8] it was -1.4%; in test [9], 17.2%; in [10], 4.18%; in test [11], 32.2%; in [12], 13.9%. Further, the inhibition was 54.5% in test [13]; 5.23% in test [14]; 54.9% in test [15]; 6.81% in [16]; 21.6% in test [17]; -0.16% in test [18]. Further, the inhibition in [19] was 3.42%; in test [20] it was 6.34%.

Regarding `O=S(=O)(CCNCc1ccc(-c2ccc3ncnc(Nc4ccc(OCc5cccc(F)c5)c(Cl)c4)c3c2)o1)c1ccccc1`, the inhibition in test [1] was 1.84%; in test [2] it was 3.5%; in [3] it was 5.72%; in [4] it was 3.32%; in test [5], 5.45%; in [6], -1.02%. The inhibition was 5.43% in [7]; -1.8% in test [8]; 9.69% in test [9]; 6.02% in test [10]; 6.24% in test [11]; 5.41% in test [12]. The inhibition in test [13] stood at 11.8%; in test [14] it was 2.93%; in [15], 10.2%; in test [16] it was 9.92%; in test [17], 17.5%; in test [18] it was 2.04%. Besides, the inhibition was determined as 5.59% in test [19] and 4.02% in [20].

As for `Nc1ncc(-c2cccc(S(N)(=O)=O)c2)c2scc(-c3ccc(F)c(Cl)c3)c12`, the inhibition is 2.2% in [1]; 2.61% in test [2]; 3.28% in test [3]; 1.75% in test [4]; 1.1% in test [5]; 82% in test [6]. The inhibition in test [7] is 91.6%; in [8], -1.25%; in test [9] it was 14.3%; in test [10], 3.16%; in [11], 5.8%; in test [12], 2.25%. Further, the inhibition in test [13] is 14.7%; in test [14] it was 4.24%; in test [15], 24.6%; in test [16], 8.9%; in test [17], 24.7%; in [18] it was 6.47%. Also, the inhibition in [19] came to 31.4%; in test [20], 78.5%.

With `COC(=O)Nc1nc2ccc(Oc3ccc(NC(=O)Nc4cccc(Cl)c4)cc3)cc2[nH]1`, the inhibition in test [1] came to 41.6%; in [2], 8.53%; in test [3], 22%; in test [4], 11.7%; in [5] it was 26.1%; in test [6], 0.76%. The inhibition in test [7] came out at 2.29%; in [8], 2%; in test [9], 3.42%; in [10], 2.85%; in test [11], 0.65%; in [12] it was 16%. Further, the inhibition in test [13] worked out at 22.7%; in [14], 16.6%; in [15], 35.3%; in test [16], 14.1%; in test [17], 27.1%; in test [18], 0.77%. In addition, the figures for the inhibition in test [19] and in test [20] were 7.45% and 0.19%, respectively.
